According to a collection of fitness landscapes (doi:10.1126/science.1257360):
In all, about 140,000 sequences were measured (“enrichment ratio after two sorts for PhoP signalling”: median about 0, highest 2% from about 11 on). This is one part of a sample in which the highest values are shown more often than they occur.

B1: PhoQ; a variant is named by its letters at X, in order, P23837 (parent)
chain: MKKLLRLFFPLSLRVRFLLATAAVVLVLSLAYGMVALIGYSVSFDKTTFRLLRGESNLFYTLAKWENNKLHVELPENIDKQSPTMTLIYDENGQLLWAQRDVPWLMKMIQPDWLKSNGFHEIEADVNDTSLLLSGDHSIQQQLQEVREDDDDAEMTHSVAVNVYPATSRMPKLTIVVVDTIPVELKSSYMVWSWFIYVLSANLLLVIPLLWVAAWWSLRPIEALAKEVRELEEHNRELLNPATTRELTSLVRNLNRLLKSERERYDKYRTTLTDLTHSLKTPLXXLQXXLRSLRSEKMSVSDAEPVMLEQISRISQQIGYYLHRASMRGGTLLSRELHPVAPLLDNLTSALNKVYQRKGVNISLDISPEISFVGEQNDFVEVMGNVLDNACKYCLEFVEISARQTDEHLYIVVEDDGPGIPLSKREVIFDRGQRVDTLRPGQGVGLAVAREITEQYEGKIVAGESMLGGARMEVIFGRQHSAPKDE

Variants of: B1
Assay: enrichment ratio after two sorts for PhoP signalling (ratio (wild type AVST 3.29)); higher = more functional
Details: with PhoP (E. coli)
TNRW gave an enrichment ratio of at most 0.25.
Variant LWKV has an enrichment ratio of at most 0.25.
IVDK was tested, and the enrichment ratio was at most 0.25.
With EHTD the enrichment ratio was at most 0.25.
NKKA gave an enrichment ratio of at most 0.25.
Work on MHGI yielded an enrichment ratio of at most 0.25.
Variant QKAH has an enrichment ratio of at most 0.25.
KQVW showed an enrichment ratio of at most 0.25.
In the case of ECVR, the enrichment ratio is reported as at most 0.25.
In the case of KPPV, the enrichment ratio is reported as at most 0.25.
KAGN gave an enrichment ratio of at most 0.25.
Variant MAGN has an enrichment ratio of 13.5.
With MMGN the enrichment ratio was at most 0.25.
Variant NAGN has an enrichment ratio of at most 0.25.
MEGN showed an enrichment ratio of 10.8.
MCGN gave an enrichment ratio of 16.3.
With WWPI the enrichment ratio was at most 0.25.
DCFD was tested, and the enrichment ratio was at most 0.25.
MDYF showed an enrichment ratio of at most 0.25.
MIAA gave an enrichment ratio of 11.7.
For MIYI, the enrichment ratio was 24.3.
MIFA gave an enrichment ratio of at most 0.25.
With MIWI the enrichment ratio was 3.74.
With MIAD the enrichment ratio was at most 0.25.
MILQ gave an enrichment ratio of 14.
MIYF was tested, and the enrichment ratio was 24.3.
Variant MELQ has an enrichment ratio of 3.81.
MITA showed an enrichment ratio of at most 0.25.
MKAA was tested, and the enrichment ratio was at most 0.25.
MTYF gave an enrichment ratio of 7.02.
In the case of KCES, the enrichment ratio is reported as at most 0.25.
FVYA was tested, and the enrichment ratio was at most 0.25.
With FGWI the enrichment ratio was at most 0.25.
Variant LDYV has an enrichment ratio of at most 0.25.
For DLSC, the enrichment ratio was at most 0.25.
IAQI was tested, and the enrichment ratio was at most 0.25.
For MISC, the enrichment ratio was 23.
In the case of MILY, the enrichment ratio is reported as 0.599.
With MITH the enrichment ratio was at most 0.25.
MIMF was tested, and the enrichment ratio was 0.51.
MIGF showed an enrichment ratio of 11.9.
MIYH was tested, and the enrichment ratio was 7.94.
MIFC was tested, and the enrichment ratio was at most 0.25.
MILA gave an enrichment ratio of 1.31.
In the case of MISK, the enrichment ratio is reported as at most 0.25.
Variant MITI has an enrichment ratio of 14.6.
For MIHF, the enrichment ratio was 3.77.
With MIGH the enrichment ratio was 18.2.
With NIWL the enrichment ratio was at most 0.25.
Variant WCMF has an enrichment ratio of at most 0.25.
Variant KFLW has an enrichment ratio of at most 0.25.
SFFA was tested, and the enrichment ratio was at most 0.25.
IEDQ showed an enrichment ratio of at most 0.25.
Variant TAFY has an enrichment ratio of 2.48.
With RVSG the enrichment ratio was at most 0.25.
For LAEY, the enrichment ratio was at most 0.25.
In the case of GIVQ, the enrichment ratio is reported as 2.03.
With MIFT the enrichment ratio was at most 0.25.
MIAQ gave an enrichment ratio of 14.7.
Variant MIMV has an enrichment ratio of at most 0.25.
MIAT showed an enrichment ratio of 12.1.
Work on MITV yielded an enrichment ratio of 17.2.
Work on MFAQ yielded an enrichment ratio of at most 0.25.
Work on MSAQ yielded an enrichment ratio of 9.85.
In the case of MILT, the enrichment ratio is reported as at most 0.25.
Variant MIWV has an enrichment ratio of at most 0.25.
In the case of HFIN, the enrichment ratio is reported as at most 0.25.
LDFC was tested, and the enrichment ratio was at most 0.25.
MDHH gave an enrichment ratio of at most 0.25.
With PDDC the enrichment ratio was at most 0.25.
Work on IFMI yielded an enrichment ratio of at most 0.25.
WEFI gave an enrichment ratio of at most 0.25.
SHNC showed an enrichment ratio of 0.752.
KCNC showed an enrichment ratio of at most 0.25.
RGNC was tested, and the enrichment ratio was at most 0.25.
Work on NHNC yielded an enrichment ratio of at most 0.25.
Variant NGNC has an enrichment ratio of at most 0.25.
SLNC was tested, and the enrichment ratio was at most 0.25.
THNC gave an enrichment ratio of 11.9.
In the case of TGNC, the enrichment ratio is reported as 61.8.
For KSNC, the enrichment ratio was at most 0.25.
TCNC gave an enrichment ratio of 14.3.
STNC gave an enrichment ratio of at most 0.25.
SNNC showed an enrichment ratio of 18.6.
In the case of SIFT, the enrichment ratio is reported as at most 0.25.
With PGDY the enrichment ratio was at most 0.25.
For QRCP, the enrichment ratio was at most 0.25.
Variant NMAF has an enrichment ratio of at most 0.25.
QMGQ was tested, and the enrichment ratio was at most 0.25.
With QVAS the enrichment ratio was at most 0.25.
In the case of SKNA, the enrichment ratio is reported as at most 0.25.
DLFK showed an enrichment ratio of at most 0.25.
DATT was tested, and the enrichment ratio was at most 0.25.
Work on SHNF yielded an enrichment ratio of 9.74.
TFNC showed an enrichment ratio of 2.85.
With NHNQ the enrichment ratio was at most 0.25.
SHNQ showed an enrichment ratio of 0.892.
Variant TANC has an enrichment ratio of 12.1.
With IANC the enrichment ratio was at most 0.25.
KANC gave an enrichment ratio of at most 0.25.
TFNQ was tested, and the enrichment ratio was 13.4.
TDNC showed an enrichment ratio of 13.4.
For YCNQ, the enrichment ratio was at most 0.25.
FDNC was tested, and the enrichment ratio was at most 0.25.
KDNC gave an enrichment ratio of at most 0.25.
In the case of THNQ, the enrichment ratio is reported as 30.9.
Work on TNPA yielded an enrichment ratio of at most 0.25.
For VGFR, the enrichment ratio was at most 0.25.
In the case of YITS, the enrichment ratio is reported as 0.602.
ECNN gave an enrichment ratio of at most 0.25.
Variant KVKT has an enrichment ratio of at most 0.25.
GNYR gave an enrichment ratio of at most 0.25.
Variant DIML has an enrichment ratio of at most 0.25.
Variant NESL has an enrichment ratio of at most 0.25.
AHSL gave an enrichment ratio of 0.581.
In the case of MDSL, the enrichment ratio is reported as at most 0.25.
MESL was tested, and the enrichment ratio was 13.9.
Variant AESL has an enrichment ratio of 11.7.
Variant AQSL has an enrichment ratio of 7.47.
In the case of TESL, the enrichment ratio is reported as 12.5.
Work on QESL yielded an enrichment ratio of 0.967.
With MMSL the enrichment ratio was 6.66.
With RWWS the enrichment ratio was at most 0.25.
RAAP was tested, and the enrichment ratio was at most 0.25.
FFQI was tested, and the enrichment ratio was at most 0.25.
NMFS gave an enrichment ratio of at most 0.25.
For AIQP, the enrichment ratio was at most 0.25.
In the case of ERDH, the enrichment ratio is reported as at most 0.25.
Variant TVNS has an enrichment ratio of 18.9.
PVNI showed an enrichment ratio of at most 0.25.
For FVNS, the enrichment ratio was at most 0.25.
TVNI gave an enrichment ratio of 12.6.
Work on TVNW yielded an enrichment ratio of at most 0.25.
Variant TVNY has an enrichment ratio of at most 0.25.
For WILF, the enrichment ratio was at most 0.25.
In the case of MDWW, the enrichment ratio is reported as at most 0.25.
With ACPI the enrichment ratio was 9.4.
Variant RIAV has an enrichment ratio of at most 0.25.
In the case of HQNT, the enrichment ratio is reported as at most 0.25.
IGGC was tested, and the enrichment ratio was at most 0.25.
Variant SHCG has an enrichment ratio of 16.6.
Work on SHMG yielded an enrichment ratio of 17.8.
In the case of THMG, the enrichment ratio is reported as 2.89.
With SHMW the enrichment ratio was 0.684.
Work on SHVG yielded an enrichment ratio of at most 0.25.
Work on THCG yielded an enrichment ratio of 5.77.
Variant REDG has an enrichment ratio of at most 0.25.
In the case of WCII, the enrichment ratio is reported as at most 0.25.
ENIH showed an enrichment ratio of at most 0.25.
MRCK was tested, and the enrichment ratio was at most 0.25.
MGLF gave an enrichment ratio of 2.83.
RFHY showed an enrichment ratio of at most 0.25.
With MMCI the enrichment ratio was at most 0.25.
With SCAE the enrichment ratio was 8.81.
With TKYN the enrichment ratio was at most 0.25.
With NGYM the enrichment ratio was at most 0.25.
Variant TGYM has an enrichment ratio of 26.5.
With MKYM the enrichment ratio was 6.46.
With QTYM the enrichment ratio was 0.346.
In the case of TKYM, the enrichment ratio is reported as 25.3.
For QGYM, the enrichment ratio was 23.9.
Work on QQYI yielded an enrichment ratio of at most 0.25.
QQYN was tested, and the enrichment ratio was at most 0.25.
FFYM showed an enrichment ratio of at most 0.25.
Work on QQYM yielded an enrichment ratio of 47.2.
RGYM was tested, and the enrichment ratio was at most 0.25.
LYSK gave an enrichment ratio of at most 0.25.
DGPS showed an enrichment ratio of at most 0.25.
Work on NVIN yielded an enrichment ratio of at most 0.25.
YLDS gave an enrichment ratio of at most 0.25.
TVAW was tested, and the enrichment ratio was 2.61.
SNQY showed an enrichment ratio of 2.66.
In the case of VDNL, the enrichment ratio is reported as at most 0.25.
REKA gave an enrichment ratio of at most 0.25.
Variant QEFM has an enrichment ratio of 18.2.
Variant STYM has an enrichment ratio of 0.458.
QDYM gave an enrichment ratio of at most 0.25.
QKFM was tested, and the enrichment ratio was at most 0.25.
With QEYM the enrichment ratio was 24.7.
QRFM gave an enrichment ratio of at most 0.25.
With GMSV the enrichment ratio was 6.09.
With MLVP the enrichment ratio was at most 0.25.
For NCCG, the enrichment ratio was at most 0.25.
In the case of TQWH, the enrichment ratio is reported as 21.9.
In the case of HRWH, the enrichment ratio is reported as at most 0.25.
TEWH gave an enrichment ratio of 35.2.
KSWH gave an enrichment ratio of at most 0.25.
Work on NEWH yielded an enrichment ratio of at most 0.25.
Variant NAWH has an enrichment ratio of at most 0.25.
KAWH showed an enrichment ratio of at most 0.25.
With KCWH the enrichment ratio was at most 0.25.
In the case of HPWH, the enrichment ratio is reported as at most 0.25.
Work on NVWH yielded an enrichment ratio of at most 0.25.
Work on TGWH yielded an enrichment ratio of 19.8.
QAWH gave an enrichment ratio of 31.4.
